Experimental data: PubChem BioAssay (NCI)
Compounds without any hit were thinned out: in the full panel of roughly 79,000, 15% have a hit. Values without a mark were called inactive. Rule as the data show it: active = growth inhibition above about 70%; inactive = the rest.

Experiment: NCI Yeast Anticancer Drug Screen. Data for the mec2-1 strain (AID 157)
Details: S. cerevisiae mec2-1 strain, at 50.0 µM, stronger effect = higher value
Method in brief: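 Readout is yeast growth inhibition, normalised to vehicle-treated controls, in the mec2-1 strain exposed to compound.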

Structure (SMILES) | growth inhibition
COc1ccc([N+](=O)[O-])c(C(OC(C)=O)OC(C)=O)c1OC(C)=O | 5.6%
CCCC(C)C(=O)OC1CCCC1 (stereo unspecified) | -8.1%
O=C(NC(=S)Nc1ccsc1)c1ccccc1 | 0.7%
CN(C)CCNC(=O)c1cccc(C(C)(C)C)c1[N+](=O)[O-] | -30.1%
CC(C)=C1CCC(CN2CCOCC2)C1=O (stereo unspecified) | 16.4%
CCC(C)NC(=O)/C=C/C(=O)NC(C)CC (stereo unspecified) | -4.25%
Cn1cc(/C=C/C(=O)c2ccccc2[N+](=O)[O-])c2ccccc21 | 12.9%
COC(=O)C[C@H](C)[C@H](C)CC(=O)O | -19.9%
CCCCCN(CCCCC)C(=S)[S-].CCCCCN(CCCCC)C(=S)[S-].[Zn] | 53.6%
O=C1c2ccccc2-c2cc(F)ccc21 | -10.4%
O=c1[nH]c2cc3ccccc3cc2c2ccccc12 | 9.6%
CC(=O)OC1CCC2(C)C(=CCC3C2CCC2(C)C3CC(Br)C2(O)C(C)=O)C1 (stereo unspecified) | 24.1%
O=c1[nH]c(=O)n(C2OC(COP(=O)(O)OP(=O)(O)OC3OC(CO)C(O)C(O)C3O)C(O)C2O)cc1F (stereo unspecified) | 3.65%
O=C(O)c1cc(Cl)cc([N+](=O)[O-])c1 | -3%
O=C(O)c1ccc(C(=O)O)c(C(=O)O)c1.[NH-]C1CCCCC1[NH-].[Pd+2] | 5.2%
COC1=NS(=O)(=O)C2(O1)c1ccccc1-c1ccccc12 | 17.2%
CCOC(=O)/C(O)=C(/C=NC(=S)c1ccncc1)C(=O)OCC | -29.8%
CCC1(C)C(=O)SC(=S)N1C (stereo unspecified) | -0.2%
CC(=O)C1(SCCO)CCC2C3CCC4=CC(=O)CCC4(C)C3CCC21C (stereo unspecified) | 69.8%
CCCCCCc1c(C)nc(N)[nH]c1=O | -3.85%
CN(C)C(CN)CC1=C(CC(CN)N(C)C)CCC1 (stereo unspecified) | 5.25%
CC(=N\NS(=O)(=O)c1ccc(C)cc1)/C(C)=N/NS(=O)(=O)c1ccc(C)cc1 | -1.9%
O=C(N/N=C\c1ccccc1)Nc1cccc2ccccc12 | 16.4%
COc1ccc(NC(=O)Nc2cccc(Cl)c2C)c(OC)c1 | 9.3%
C=CCOC(=O)NC(CCC(N)=O)C(=O)O (stereo unspecified) | 1.1%
CC1(C)OCN(c2ccc(Cl)cc2)Cn2c1nc1ccccc12 | 8.2%
